Test results from PubChem BioAssay AID504882 (Broad Institute, 2011).
In all, about 1,200 compounds went through this assay and about 290 (24%) were called active. Inconclusive results (about 9%) are left out. No rule for the calls is given here. Not all results are given here. A call without a number means that no potency is given here. Potency and affinity values are given separately.

Assay: LCL viability reduction – cell-based, plate reader, cherry-picks, set 2, cytotoxicity control, dose response (AID 504882)
Settings: EBV lymphoblastoid cells (LCL) viability; series mostly up to 19.5 µM

Structure (SMILES)	outcome
Nc1ncnc(N2CCc3ccccc32)c1[N+](=O)[O-]	inactive
CCn1c(NC(=O)c2ccc(C)cc2)c2ccccc2nc1=O	inactive
CC(=O)Nc1ccc(C=NNc2nnc(NN=Cc3ccc(NC(C)=O)cc3)c3ccccc23)cc1	inactive
CCn1c2ccccc2c2cc(NC(=O)c3ccccc3-c3ccccc3C(=O)O)ccc21	inactive
CCCN(CCC)c1ncnc2nc[nH]c12	inactive
COc1ccc(CC(C)NCC(O)c2ccc(O)c(NC=O)c2)cc1 (centres undefined)	inactive
O=C(c1cccs1)N1CC=C(c2ccccc2)CC1	inactive
CCN1C(=O)[C@@H]2[C@@H](c3ccc(-c4ccc(Cl)c(Cl)c4)cc3)N3CCC[C@@]3(C(=O)OC)[C@@H]2C1=O	inactive
CCOC(=O)N1CCN(C(=O)C2CCC(=O)N(Cc3ccccc3OC)C2)CC1 (centres undefined)	inactive
Cc1ccc(-c2cc(N)n3nc(-c4ccc(C)cc4)cc3n2)cc1	inactive
Fc1ccc2[nH]c3c(N4CCN(c5ccccc5)CC4)ncnc3c2c1	inactive
O=[N+]([O-])c1ccc2ncnc(N3CCN(Cc4ccc5c(c4)OCO5)CC3)c2c1	inactive
CC(C)(C)OC(=O)N1Cc2ccccc2C[C@H]1C(=O)NCC(=O)Nc1ccc2c(c1)OCCO2	inactive
O=C(C1CCCCC1)N1CCN(c2ncccn2)CC1	inactive
COC(=O)c1ccccc1NC(=O)CC(=O)Nc1ccccc1C(=O)OC	inactive
O=C(NCCCN1CCCCC1)c1ccc2c(c1)NC(=O)c1ccccc1S2	inactive
CCOc1ccc(NC(=O)c2ccc(N3CC4CC(C3)c3cccc(=O)n3C4)c(NC(=O)c3cccnc3)c2)cc1 (centres undefined)	inactive
CSc1ccccc1OCc1cc(C(=O)N2CCC[C@H]2C(N)=O)no1	inactive
COC(CNC(=O)c1ccc(N2CCC3(CC2)OCCO3)c([N+](=O)[O-])c1)OC	inactive
Cc1ccnc(NC(=O)c2ccc(C(=O)c3ccccc3)cc2)c1	inactive
COc1ccc(C(=O)Nc2cc(C)c(NC(=O)c3ccccc3OC)cn2)cc1	inactive
COc1ccccc1-c1ccccc1C1=CC(=O)CC(C)(C)C1=O	inactive
COc1ccc(C2=NN(C(=O)CSC3=NN4CCCC(=O)N=C4S3)C(c3cccc(OC)c3OC)C2)cc1 (centres undefined)	inactive
O=C(O)c1ccc(N/N=C/c2cc3cc4c(cc3nc2Cl)OCCO4)cc1	inactive
Clc1ccc(-c2ccnc(Oc3ccc4ccccc4c3)n2)cc1	inactive
CCOC(=O)[C@H]1[C@H]2COc3ccc(OC)cc3[C@@H]2N2C(=O)CN(C)C(=O)[C@@]12C	inactive

Structure (SMILES)	outcome
CN(C)CCCC1(c2ccc(F)cc2)OCc2cc(C#N)ccc21 (centres undefined)	inactive
CC1(C)Cc2nc3sc4c(SCC(=O)O)ncnc4c3cc2CO1	inactive
COc1ccc(C=C2OC(=O)C(C(C)=O)=C2O)cc1	inactive
COc1ccc(-c2oc3ncnc(NCCN4CCOCC4)c3c2-c2ccc(OC)cc2)cc1	inactive
CCN(CC(=O)Nc1ccc(NC(C)=O)cc1)C(=O)c1cccnc1Sc1ccc(C)c(C)c1	inactive
COc1ccc(N2Cc3cccc(C(=O)NC(C)CCc4ccco4)c3C2=O)cc1 (centres undefined)	inactive
COc1ccc(-c2cc(C(=O)N3CCCC3)no2)cc1	inactive
CC(Sc1nc(-c2ccc(F)cc2)cs1)C(=O)N1c2ccccc2CC1C (centres undefined)	inactive
Cc1ccc(CN2C(=O)CCC2C(=O)NCCCN2CCC(C)CC2)cc1 (centres undefined)	inactive
Cc1cnc(NC(=O)c2ccc(OCC3CCCO3)cc2)s1 (centres undefined)	inactive
CCN(CC)S(=O)(=O)c1cccc(-n2c(O)c(C=Nc3ccccc3C(=O)O)c3ccccc3c2=O)c1	inactive
O=C(O)c1ccc(N/N=C/c2ccc3ncccc3c2)cc1	inactive
CCN(CC)S(=O)(=O)c1ccc(N=NC2=C(O)CCCC2=O)cc1	inactive
COc1ccc(C(=O)CN(CCC(=O)O)S(=O)(=O)c2ccc([N+](=O)[O-])cc2)cc1	inactive
O=C(NCCc1ccccc1)c1ccc2nccnc2c1	inactive
CCN(C(=O)CSc1nnc(Nc2cccc(C)c2C)s1)C1CCS(=O)(=O)C1 (centres undefined)	inactive
CCCC(C)NC(C)C(=O)NC1CCCC1 (centres undefined)	inactive
COCCNC(=O)C1CCC(CNS(=O)(=O)c2ccccc2)CC1 (centres undefined)	inactive
Cc1ccc(-c2nnn(CC(=O)N(Cc3ccco3)C(C(=O)NC(C)(C)C)c3ccncc3)n2)o1 (centres undefined)	inactive
COCCCNC(=O)CN1C(=O)COc2ccc(S(=O)(=O)N3CCOCC3)cc21	inactive
O=C(CN1C(=O)c2ccccc2S1(=O)=O)c1ccccc1F	inactive
CN(Cc1ccccc1)c1nc(N)c([N+](=O)[O-])c(NCc2ccccc2)n1	inactive
CCCCCn1c(N2CCOCC2)nc2c1c(=O)n(CC(N)=O)c(=O)n2C	inactive
NC(=O)N/N=C/c1ccc(N2CCOCC2)s1	inactive
CCCCCC(=O)N1C[C@@H](O)[C@H](n2cc(C3CC3)nn2)C[C@@H]1c1ccc(C)cc1	inactive
CCN1CCN(Cc2ccc(NC(=O)c3ccc(C)c(NC(=O)N4CCNC4=O)c3)cc2C(F)(F)F)CC1	inactive

Structure (SMILES)	outcome
CCN1CCN(Cc2ccc(NC(=O)c3ccc(C)c(NC(=O)c4cccc5[nH]ccc45)c3)cc2C(F)(F)F)CC1	inactive
COc1ccc(/C(CC2OC(=O)c3ccccc32)=N\NC(N)=O)cc1 (centres undefined)	inactive
c1ccc2c(-c3ccncc3)c[nH]c2c1	inactive
C[C@@H]1CN([C@@H](C)CO)C(=O)c2cc(NC(=O)Nc3ccccc3)ccc2O[C@H]1CN(C)C(=O)Nc1cccc2ccccc12	inactive
c1ccc(C2c3[nH]c4ccccc4c3CCN2Cc2cccn2-c2ccccn2)nc1 (centres undefined)	inactive
COc1ccccc1NC(=O)C(=O)N/N=C(\C)CC(=O)Nc1ccccc1C(F)(F)F	inactive
COc1ccc(C(=O)N2CC(=O)Nc3ccccc32)cc1S(=O)(=O)N1CCCC1	inactive
COc1ccc(N2C(=O)CC(Sc3nnc(-c4ccccc4)o3)C2=O)cc1 (centres undefined)	inactive
COc1cc(OC)cc(-c2c(C#Cc3ccsc3)c3cc(-c4cc(OC)c(OC)c(OC)c4)ccc3n2C)c1	inactive
Cc1nc(N)nc(SCc2ccc([N+](=O)[O-])cc2)c1N	inactive
COCCCn1cnnc1SCC(=O)Nc1ccc(S(=O)(=O)N2CCCC2)cc1	inactive
O=C(CCN1CCC(c2ccccc2)C1)c1ccc2c(c1)OCCO2 (centres undefined)	inactive
COCCn1c(C)cc(C(=O)COC(=O)C23CC4CC(CC(O)(C4)C2)C3)c1C	inactive
CC(C)OCCCNC(=O)C1CCC(CNS(=O)(=O)c2ccccc2)CC1 (centres undefined)	inactive
COC(=O)c1cc2n(n1)CCN(Cc1ccccc1Cl)C2=O	inactive
COc1ccc(OC)c2c1sc(=NC(=O)c1ccco1)n2C	inactive
c1ccc(-n2nnc3c(N4CCOCC4)ncnc32)cc1	inactive
CCc1cc2c(Sc3nc4ccccc4s3)ncnc2s1	inactive
Cc1ccc(CNC(=O)C2CCN(S(=O)(=O)c3c(C)noc3/C=C/c3ccco3)CC2)cc1	inactive
COc1cc(Cl)cc(C(c2c(C(=O)O)[nH]c3ccccc23)c2c(C(=O)O)[nH]c3ccccc23)c1O	inactive
Cn1cccc1C(=O)OCC(=O)Nc1ccc2c(c1)OCO2	inactive
O=C(Nc1cccc(Cl)c1)Nc1cccc(C(=O)O)c1	inactive
Cc1ccc(C(=O)N2CCN(c3ccc(NC(=O)CSc4ccc(Cl)cc4)cc3)CC2)cc1	inactive
CC1CCN(c2ccc(-c3ccc(NC(=O)C(F)(F)F)cc3)nn2)CC1	inactive
CSc1ccccc1NC(=O)CN1CCCCC1C (centres undefined)	inactive
Cc1ccnc(NC(=O)c2cccc(NC(=O)c3ccc(Cl)c(Cl)c3)c2)c1	inactive

Structure (SMILES)	outcome
Cn1cccc1CC(=O)NNC(=S)Nc1ccccc1Cl	inactive
COc1ccccc1NC(=S)NN=C(C)c1ccccn1	inactive
CC(=O)NC(CCS(C)(=O)=O)C(=O)Nc1ccc(Cl)c(Cl)c1 (centres undefined)	inactive
Cc1ccc(NC(=S)NCc2cccs2)cc1	inactive
S=C(NN=C1C2CC3CC(C2)CC1C3)Nc1ccccc1	inactive
COCCCNCC1C(Oc2ccc(Cl)cc2)C(=O)N1c1ccccc1C (centres undefined)	inactive
O=c1cc(Cl)nc2ccccn12	inactive
CCCc1nc(SCC(=O)NCc2ccco2)c2c(=O)n(C)c(=O)n(C)c2n1	inactive
COC(=O)[C@@]1(Cc2ccccc2)[C@H]2C(=O)N(Cc3ccccc3)C(=O)[C@H]2[C@H]2CN=C(SCc3ccc(Cl)cc3)N21	inactive
CCOCCCNC(=O)CN1C(=O)/C(=C\c2ccc(C)cc2)Sc2ccccc21	inactive
O=C1NC(c2cccc(OCc3ccccc3)c2)Nc2ccccc21 (centres undefined)	inactive
COc1ccccc1C1(CC(=O)O)CCOC(C)(C)C1 (centres undefined)	inactive
Clc1cccc(CN2CCCCCC2)c1	inactive
O=C(c1ccccc1Br)N1CCN(Cc2ccc3c(c2)OCO3)CC1	inactive
Fc1cccc(Cl)c1/C=N/n1c(-c2cccnc2)n[nH]c1=S	inactive
Cn1c(-c2ccccc2)cnc1SCC(=O)N1CCCCC1	inactive
COc1ccc([C@H]2N[C@]3(CCCN(Cc4ccco4)C3=O)[C@H]3C(=O)N(Cc4ccccc4)C(=O)[C@@H]23)cc1	inactive
Cc1nn(-c2ccccc2)c(Cl)c1C(=O)N1CCN(c2ncnc3c2cnn3-c2ccccc2)CC1	inactive
COc1ccc(/C=C2\N=C(C)OC2=O)cc1[N+](=O)[O-]	inactive
Cc1ccc(N2C(=O)c3ccccc3C2Nc2cccnc2)nc1 (centres undefined)	inactive
C=CCN=C1NN=C(c2cc(C)n(CCOC)c2C)CS1	inactive
COc1ccc(-c2nc(CN3CCC(C(=O)N4CCOCC4)CC3)c(C)o2)cc1C	inactive
Cc1cc2ccccc2n1CCNC(=O)COc1ccc2ccccc2c1	inactive
Cc1ccccc1C(=O)c1c[nH]c(C(=O)NCc2ccco2)c1	inactive
O=C1c2ccccc2C(O)N1Cc1ccccc1 (centres undefined)	inactive
Nc1ncnc2c1c(-c1ccc(Oc3ccccc3)cc1)cn2C1CCCC1	inactive
